These results are taken from the supplement of paper PMC4723716.

The subject of the assay is Plasmodium falciparum NF54 stage V gametocytes. The assay is described as follows: viability index relative to DMSO control (fraction); higher = less gametocyte killing. To be noted: 2.5 µM, incubation time: 72 h. In outline:
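Gametocytes (P. falciparum NF54, stage V) were treated with compound at 2.5 µM for 72 hr at 37°C in low oxygen, in serum-free medium at 0.75% gametocytemia and 1.25% hematocrit. Counts of 20–70 µm2 red particles, taken from one field per well after MitoTracker Red CMXRos with saponin, were divided by the plate mean of solvent-only wells. This ratio is the viability index.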

Where [1] appears, read: library set: Broad Institute DOS.
Setting [2] is: library set: Broad Institute Blood Stage.

± gives the uncertainty stated by the source. Whole data set: some 9,900 compounds, median “viability index relative to DMSO control” near 1, cut for the lowest 2% near 0.85. This excerpt belongs to a sample that is enriched for the lowest values.

The compound `CO[C@H](CN(C)S(=O)(=O)c1ccc(C)cc1)[C@H](C)CN(C(=O)Nc1ccccc1F)[C@H](C)CO` registered a viability index under setting [1] of 1.06 ± 0.026.
Still for that read-out and setting: then `COc1ccc(S(=O)(=O)N(C)C[C@@H]2OCCCC[C@H](C)Oc3ccc(NC(=O)Cc4ccccc4)cc3C(=O)N([C@@H](C)CO)C[C@H]2C)cc1`, with 0.911 ± 0.17; and `CO[C@@H]1CN(C)C(=O)c2ccc(NS(C)(=O)=O)cc2OC[C@@H](C)N(C(=O)CN(C)C)C[C@H]1C`, with 0.977 ± 0.055; and `C[C@H](CO)N1C[C@H](C)[C@H](CN(C)S(=O)(=O)c2ccc([N+](=O)[O-])cc2)OCc2ccccc2-c2c(n(C)c3ccccc23)C1=O`, with 0.969 ± 0.015.
As for `C[C@@H]1CN([C@@H](C)CO)S(=O)(=O)c2ccc(C#Cc3cccc(F)c3)cc2O[C@@H]1CN(C)S(=O)(=O)c1cn(C)cn1`, the viability index under setting [1] is 0.9512 ± 0.0018.
Under setting [1], `C[C@@H]1CN([C@@H](C)CO)C(=O)c2cc(NC(=O)C3CC3)ccc2O[C@H]1CN(C)S(=O)(=O)c1ccccc1` displayed a viability index of 0.9821 ± 0.0066.
Consider `C[C@H]1CN([C@@H](C)CO)C(=O)c2cc(/C=C/c3ccccc3)cnc2O[C@H]1CN(C)S(=O)(=O)c1ccccc1F`, for which the viability index under setting [1] worked out at 1.03 ± 0.12.
Compound `Cc1ccc(S(=O)(=O)N(C)C[C@H]2Oc3cc(C#CC4CCCC4)ccc3S(=O)(=O)N([C@H](C)CO)C[C@H]2C)cc1` yielded a viability index under setting [1] of 0.8771 ± 0.0037.
`C[C@H](CO)N1C[C@H](C)[C@H](CN(C)S(=O)(=O)c2ccc(C(F)(F)F)cc2)OCc2ccccc2-c2c(n(C)c3ccccc23)C1=O`: the viability index under setting [2] came out at 0.693 ± 0.051.
As to `COc1cccc(S(=O)(=O)N2CCCCN3[C@@H](CO)[C@H](c4ccc(C#CCC(C)C)cc4)[C@@H]3C2)c1`, the viability index under setting [1] was 1.01 ± 0.053.
For `Cc1ccc(S(=O)(=O)Nc2ccc3c(c2)C(=O)N([C@H](C)CO)C[C@H](C)[C@H](CN(C)S(=O)(=O)c2cccs2)OCCCC[C@H](C)O3)cc1`, the viability index under setting [1] came out at 1.07 ± 0.14.
Under setting [1], `CO[C@@H]1CN(C)C(=O)c2cc(NC(=O)Nc3cccc(Cl)c3)ccc2OC[C@H](C)N(C(=O)Nc2c(C)noc2C)C[C@H]1C` had a viability index of 1.07 ± 0.019.
Take `COc1ccc2c3c([C@H](CO)N(Cc4nccs4)C[C@]33CCN(CC3)C(=O)CN(C)C)n(C)c2c1`: the viability index under setting [1] worked out at 0.955 ± 0.12.
The same measure, in the same setting: next, `CCC(=O)N1CC2(C1)[C@@H](c1ccc(-c3cccc(C)c3)cc1)[C@@H](CO)N2S(C)(=O)=O`: 1.057 ± 0.0069; `COc1ccc(S(=O)(=O)N(C)C[C@H]2Oc3c(NC(=O)c4nc5ccccc5s4)cccc3C(=O)N([C@H](C)CO)C[C@H]2C)cc1`: 1.03 ± 0.022.
`CN(C)C(=O)c1ccc(-c2ccc([C@H]3[C@@H]4CN(Cc5ccccc5Cl)C[C@H]3N4)cc2)cc1` gave a viability index under setting [1] of 0.846 ± 0.021.
The same measure, in the same setting: next, `COc1ccc(NC(=O)N2C[C@@]3(C2)CN([C@@H](CO)c2[nH]c4cc(OC)ccc4c32)C(C)=O)cc1`: 1.01 ± 0.1.
Take `COc1cccc(S(=O)(=O)N(C)C[C@H]2Oc3cc(Br)ccc3S(=O)(=O)N([C@@H](C)CO)C[C@H]2C)c1`: the viability index under setting [1] stood at 0.978 ± 0.026.
Under setting [1], `C[C@@H]1CN([C@@H](C)CO)C(=O)c2ccccc2-c2ccccc2CO[C@@H]1CN(C)Cc1cccnc1` registered a viability index of 1.049 ± 0.005.
Regarding `COc1ccc(S(=O)(=O)N(C)C[C@H]2OCCCC[C@@H](C)Oc3ccc(NC(=O)Cc4ccccc4)cc3C(=O)N([C@@H](C)CO)C[C@H]2C)cc1`, the viability index under setting [1] is 0.773 ± 0.061.
Same read-out and setting: next, `CC(C)NC(=O)Nc1cccc2c1O[C@H](CN(C)C(=O)Nc1ccccc1)[C@@H](C)CN([C@H](C)CO)C2=O`: 0.975 ± 0.13; `CO[C@@H]1CN(C)C(=O)c2ccc(NC(=O)NC(C)C)cc2OC[C@@H](C)N(Cc2ccc(-c3ccccn3)cc2)C[C@H]1C`: 1.03 ± 0.023; `COc1ccc(S(=O)(=O)Nc2ccc3c(c2)CC(=O)N([C@@H](C)CO)C[C@@H](C)[C@H](CN(C)Cc2ccc(C(=O)Nc4ccccc4N)cc2)O3)cc1`: 0.836 ± 0.077.
As to `Cc1noc(C)c1S(=O)(=O)N(C)C[C@@H]1Oc2c(NC(=O)c3ccc(-c4nccs4)cc3)cccc2C(=O)N([C@@H](C)CO)C[C@@H]1C`, the viability index under setting [1] came out at 0.955 ± 0.036.
`COCc1cn([C@@H]2C[C@@H]3O[C@@H](CO)CC[C@@H]3O[C@@H]2CCc2ccc(-c3ccc(OC)cc3)cc2)nn1` yielded a viability index under setting [2] of 0.811 ± 0.063.
`COc1ccc(NC(=O)Nc2cccc3c2O[C@@H](CN(C)Cc2ccc(C(=O)O)cc2)[C@@H](C)CN([C@@H](C)CO)C3=O)cc1`: under setting [1], the viability index was 0.95 ± 0.17.
The compound `COc1cccc(C#Cc2ccc([C@@H]3[C@@H](CO)N4C(=O)CN(C(=O)Cc5cccnc5)C[C@H]34)cc2)c1` registered a viability index under setting [1] of 1.01 ± 0.084.
`C[C@@H]1CN([C@@H](C)CO)C(=O)c2cccc(NC(=O)c3ccc(-c4nccs4)cc3)c2O[C@@H]1CN(C)C(=O)Nc1ccc(C(F)(F)F)cc1`: the viability index under setting [1] is 0.556 ± 0.084.
Consider `COc1ccc2c3c([C@@H](CO)N(C[C@]33CCN(CC3)C(=O)Nc3cccc(F)c3)C(=O)C3CC3)n(C)c2c1`, for which the viability index under setting [2] was 0.807 ± 0.036.
Compound `C[C@H](CO)N1C[C@H](C)[C@H](CN(C)Cc2ccc(Oc3ccccc3)cc2)Oc2ccc(N(C)C)cc2C1=O` came in with a viability index under setting [1] of 1.01 ± 0.043.
The compound `COc1ccc(NC(=O)N2CCCCN3[C@@H](CO)[C@@H](c4ccc(-c5ccccc5F)cc4)[C@@H]3C2)cc1` showed a viability index under setting [1] of 0.993 ± 0.011.
Regarding `C[C@H](CO)N1C[C@H](C)[C@H](CN(C)S(=O)(=O)c2ccc(C#N)cc2)OCc2ccccc2-c2c(n(C)c3ccccc23)C1=O`, the viability index under setting [2] amounted to 1.01 ± 0.03.
Under setting [1], `Cc1noc(C)c1S(=O)(=O)Nc1ccc2c(c1)CC(=O)N([C@@H](C)CO)C[C@@H](C)[C@@H](CN(C)Cc1ccc(Oc3ccccc3)cc1)O2` returned a viability index of 0.851 ± 0.12.
